The entries come from a sample that favours hits as a whole.
HIV RNase H inh-1 = blocks HIV-1 RNase H cleavage of RNA/DNA duplex; AID 565; RT-RNase H RNA/DNA duplex cleavage, fluorescence; inhibition, % at 10 µM; 1.9% of 65,000 active; in the data active = inhibition above about 50%
RmlCD inh mix = RmlC/RmlD inhibition, mixture screen | 0.39% of 110,000 active | RmlC/RmlD coupled enzyme inhibition, 384-well mixture HTS | inhibition, % at 5.5 µM; in the data active = inhibition above about 30%, passing the limit was not always enough
HIV RNase H inh-2 = confirmation of HIV-1 reverse transcriptase RNase H inhibitors. shares compounds with HIV RNase H inh-1. Recombinant RT RNase H, fluorescent RNA/DNA duplex cleavage. 39% of 1,000 active. inhibition, % at 10 µM; in the data active = inhibition above about 48%
An asterisk follows results filed as active; · = not tested or not shown.

SMILES	HIV RNase H inh-1	RmlCD inh mix	HIV RNase H inh-2
COc1ccccc1N(O)C1CC(=O)N(c2ccc(F)cc2)C1=O (configuration not stated)	63*	-5	20
COc1ccc(-n2c(SCC(=O)N3CCCC3)nc3c([nH]c4ccccc43)c2=O)cc1	87*	·	88*
O=C(Nc1ccc(N2CCOCC2)cc1)c1ccncc1	·	14	·
C=CCn1c(SCc2c(Cl)cccc2Cl)nnc1-c1cccnc1	·	-14	·
COc1ccccc1N=c1oc2c(OC)cccc2cc1C(=O)NCc1ccco1	70*	3	72*
C#CCOCCOCCOCCNc1nc(N2CCOCC2)nc(N2CCN(C(=O)[C@H](CCC(=O)O)n3cc(C(N)Cc4ccc(O)cc4)nn3)CC2)n1 (some centres not stated)	·	-2	·
C=CCn1c(CCNC(=O)c2ccccc2F)nnc1SCC(=O)Nc1nc2ccccc2s1	·	-7	·
Cc1ccc(/C=C/C2=Cc3c(sc(NC(=O)CSc4n[nH]c(N)n4)c3C#N)C(C)(C)C2)o1	96*	22	67*
CC1CCCN(S(=O)(=O)c2ccc(S(=O)(=O)NC(C)c3cccs3)cc2)C1 (configuration not stated)	·	-9	·
COc1cccc(CNS(=O)(=O)/C=C/c2ccc3c(c2)OCO3)c1	·	-6	·
CCOC(=O)c1c(NC(C)=O)sc2c1C1CCN2CC1	·	-10	·
COc1ccc2c(COC(=O)c3n[nH]c4ccccc34)cc(=O)oc2c1	·	24	·
Cc1nonc1OCC(C)(COc1nonc1C)NC(=O)c1ccccc1	·	-10	·
CCC(=O)Nc1sc2c(c1C(=O)N(C)C)CCCCC2	·	-4	·
CCOC(=O)CSc1nc2cc(C)cc(C)c2cc1C#N	10	7	·
COc1ccccc1NC(=O)Cn1nc(-c2ccc(Cl)cc2)c2ccccc2c1=O	·	-12	·
CCCCCCC(=O)N(O)C1CC(=O)N(Cc2ccccc2)C1=O (configuration not stated)	66*	-2	32
S=C(c1ccc(-c2cc(Cl)ccc2Cl)o1)N1CCOCC1	-39	-22	·
C=CCn1c(Cc2cccs2)nnc1SCC(=O)Nc1ccc(OC)cc1	-29	8	·
CCOc1ccc(N(CC(=O)NC2CCCC2)C(=O)CSc2nnc(COc3ccccc3)o2)cc1	·	5	·
COC(=O)C1=C(C(=O)OC)[C@@H]2N(C)c3ccc(OC)cc3[C@@]23C[C@@H](C(=O)OC)N=C3N1	·	7	·
CSCSC1=C(C#N)C(c2ccc(Cl)cc2)C(C(C)=O)=C(C)N1 (configuration not stated)	61*	7	18
COc1cc(/C=C2/N=C(c3ccccc3)OC2=O)c(F)cc1OCc1ccccc1	·	8	·
CCOc1cccc(N(C(=O)Cc2cccs2)C(C(=O)NC2CCCCC2)c2cccn2C)c1 (configuration not stated)	·	-3	·
COC(=O)c1ccc(N2CCOCC2)c(NC(=O)Nc2cccc(OC)c2)c1	87*	10	-2
SMILES	HIV RNase H inh-1	RmlCD inh mix	HIV RNase H inh-2
CSc1ccc(NC(=O)NCCCN2CCN(c3ccccc3F)CC2)cc1	53*	-10	31
CCN(CC)CCNC1=CC(=O)OC12CCCCC2	·	-14	·
CCOC(=O)CSc1nc2ccccc2c(=O)n1-c1ccc(C(=O)NCCOC)cc1	·	-9	·
CC(=O)OCC(=O)NCc1ccc2c(c1)OCO2	4	4	·
CCOC(=O)c1sc(NC(=O)C(CC)Sc2nnc3c4ccccc4n(CC)c3n2)nc1C (configuration not stated)	26	·	·
Cc1ccc(/C=N/N2CCN(Cc3ccc(Cl)cc3)CC2)o1	·	4	·
C=CCOC(=O)C1=C(C)NC(SCC(=O)Nc2ccc(C)c(Cl)c2)=C(C#N)C1c1ccco1 (configuration not stated)	94*	17	85*
CCCn1c2c(c(O)c(C(=O)Nc3ncccc3C)c1=O)CCCC2	-10	1	·
Cc1ccc2cc(CN(C(=O)c3ccco3)c3ccccc3C)c(=O)[nH]c2c1	70*	7	39
CCc1nnc(NC(=O)CSc2nc(-c3ccc(OC)cc3)ns2)s1	30	8	·
Cc1ccc(S(=O)(=O)N/N=C/c2ccc(OCC(=O)NC(C)C)cc2)cc1	·	7	·
Cc1ccc2cc3cc(C(=O)N4CCN(C(=O)c5ccco5)CC4)sc3nc2c1	55*	6	29
Nc1c(C(=O)Nc2ccccc2)sc2nc(-c3ccco3)ccc12	87*	8	4
Nc1c(C(=O)N2CCOCC2)sc(=S)n1-c1ccccc1	95*	3	65*
CCC(c1nnnn1Cc1ccc(OC)cc1)N(CCCO)Cc1cc2cc3c(cc2[nH]c1=O)OCO3 (configuration not stated)	·	-2	·
COC(=O)C1=C(C(=O)OC)[C@@H]2N(Cc3ccccc3)c3ccccc3[C@@]23C[C@@H](C(=O)OC)N(C(=O)C2CCC2)C3=N1	·	-50	·

Screening data deposited in PubChem by several laboratories.
